Reference: PubChem BioAssay (Tox21)
Results filed as inconclusive are left out. Activity calls are given as the source filed them. Unless noted, calls follow the shape of the dose curve; as a rule, active = well fitted curve in the direction sought with a large enough effect in the repeat runs; inconclusive = weak or mixed curves; inactive = no such curve, though single readings can be large; an effect the other way counts as inactive or inconclusive.

Columns and labels:
[1] = qHTS assay to identify small molecule antagonists of the estrogen receptor beta (ER-beta) signaling pathway - cell viability counter screen (AID 1259382);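 also: HEK293T cells carrying ER-beta-UAS-bla reporter stimulated with estradiol; series mostly up to about 92 µM; nearly all actives have a fitted effect of over 55% in size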
How it was run: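 Tox21 10K library tested in qHTS format on ER-beta-bla HEK293T cells stimulated with 1nM E2; 16 hr treatment at 37C. Same-well CellTiter-Glo luminescence served as the cell viability measure.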

[2] = target: Estrogen receptor (Homo sapiens) (UniProt P03372); experiment: qHTS assay to identify small molecule agonists of the estrogen receptor alpha (ER-alpha) signaling pathway in the presence of an antagonist (AID 1259383; calls by dose curve; also: top concentration of the series differs between compounds; nearly all actives have a fitted effect of over 15% in size)
How it was run: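 In VM7Luc4E2 cells, 4,000 per well, compounds at 15 concentrations were co-incubated 22hr at 37C with 10.0nM final ICI-182,780. Luminescence from the stably transfected 4×ERE-luciferase reporter was recorded 30min after ONE-Glo addition.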

[3] = qHTS assay to identify small molecule agonists or antagonists of the thyroid stimulating hormone receptor (TSHR) signaling pathway - wild type cell line counter screen (AID 1259384; calls by dose curve)
How it was run: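 Wild-type Hek293 cells, 800/well, 18 h at 37C, then compound with Ro20-1724 for 30 min RT. cAMP by HTRF (cAMP-d2/anti-cAMP cryptate), 1 h RT, fluorescence read. 15 concentrations, triplicates.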

[4] = target: Thyrotropin receptor (Homo sapiens) (UniProt P16473); experiment: qHTS assay to identify small molecule antagonists of the thyroid stimulating hormone receptor (TSHR) signaling pathway (AID 1259385; calls by dose curve; also: nearly all actives have a fitted effect of over 20% in size)
How it was run: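 TSHR-HEK293 cells (800/well) plated 18 h, then compounds with Ro20-1724 and TSH at 1.5 ng/mL final, 30 min at room temperature. cAMP quantified by HTRF (cAMP-d2/anti-cAMP-cryptate, 1 h); 15 concentrations in triplicate.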

[5] = qHTS assay to identify small molecule agonists of the estrogen receptor alpha (ER-alpha) signaling pathway in the presence of an antagonist - cell viability counter screen (AID 1259386);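 also: series mostly up to about 92 µM; cells exposed to compounds for 22 h at 37 °C before the viability read; nearly all actives have a fitted effect of over 30% in size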
How it was run: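 Fluorescent CellTiter-Fluor viability signal from VM7Luc4E2 cells, with the reagent added during the final hour of a 22hr compound exposure at 37C in the presence of 10.0nM ICI-182,780.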

[6] = target: Progesterone receptor (Homo sapiens) (UniProt P06401); experiment: qHTS assay to identify small molecule agonists of the progesterone receptor (PR) signaling pathway (AID 1346784; calls by dose curve; also: nearly all actives have a fitted effect of over 30% in size)
How it was run: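 Beta-lactamase reporter read-out: after 16 hr compound treatment at 37C and a further 2 hr at room temperature with LiveBLAzer B/G FRET substrate, fluorescence was measured in PR-UAS-bla HEK 293T cells grown in 2% charcoal-stripped serum.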

[7] = target: Progesterone receptor (Homo sapiens) (UniProt P06401); experiment: qHTS assay to identify small molecule antagonists of the progesterone receptor (PR) signaling pathway (AID 1346795; active = well fitted inhibition curve with a large enough effect in the signal ratio in the repeat runs, not every such curve was filed as active; the % refers to the signal ratio)
How it was run: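 Read-out is fluorescence from the LiveBLAzer B/G FRET substrate, cleaved by a UAS-controlled beta-lactamase in PR-UAS-bla HEK293T cells after 16 hr exposure to compound plus 1 nM promegestone (final), followed by 2 hr at room temperature.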

[8] = qHTS assay to identify small molecule antagonists of the progesterone receptor (PR) signaling pathway - cell viability counter screen (AID 1346798);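 also: HEK293T PR-UAS-bla cells stimulated with the agonist R5020; series mostly up to about 92 µM; nearly all actives have a fitted effect of over 50% in size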
How it was run: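 HEK293T PR-UAS-bla, 2% charcoal-stripped FBS; 4 hr pre-plate; cpd + R5020, 16 h 37C; LiveBLAzer read first; then CellTiter-Glo 30 min RT, luminescence.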

[9] = qHTS assay to identify small molecule agonists of the progesterone receptor (PR) signaling pathway - cell viability counter screen (AID 1346799; calls by dose curve; also: nearly all actives have a fitted effect of over 45% in size)
How it was run: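 Luminescence from CellTiter-Glo, added after the beta-lactamase FRET read in the same wells, gave cytotoxicity in PR-UAS-bla HEK293T cells treated with compounds for 16 hr at 37C.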

[10] = qHTS assay to identify small molecule agonists of the TGF-beta/Smad signaling pathway - cell viability counter screen (AID 1346829); also: top concentration of the series differs between compounds; nearly all actives have a fitted effect of over 45% in size
How it was run: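 Same-well cytotoxicity: CellTiter-Glo added after the 2 hr room-temperature beta-lactamase substrate step, luminescence measured 30 min later; cells had 5 hr of compound at 37 C.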

[11] = qHTS assay to identify small molecule agonists of the TGF-beta/Smad signaling pathway (AID 1346859; active = well fitted activation curve with a large enough effect in the signal ratio in the repeat runs, not every such curve was filed as active; the % refers to the signal ratio; also: series mostly up to about 77 µM)
How it was run: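 SBE-bla HEK 293T, 4,000 cells/well, plated o/n; cpd in DMSO, 5 hr, 37 C/5% CO2; B/G FRET substrate 2 hr RT; ex 405, em 460/530 nm.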

[12] = target: Thyrotropin-releasing hormone receptor (Homo sapiens) (UniProt P34981); experiment: qHTS assay to identify small molecule antagonists of the thyrotropin-releasing hormone receptor (TRHR) signaling pathway (AID 1346877; active = well fitted inhibition curve with a large enough effect in the repeat runs, not every such curve was filed as active; also: series mostly up to about 51 µM)
How it was run: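 In this cell-based calcium flux format, HEK293 cells expressing TRHR received test compound for 5 min before the agonist TRH (1 nM final). Dye loading lasted 2 h at 37 °C.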

[13] = target: Thyrotropin-releasing hormone receptor (Homo sapiens) (UniProt P34981); experiment: qHTS assay to identify small molecule agonists of the thyrotropin-releasing hormone receptor (TRHR) signaling pathway (AID 1346891; calls by dose curve; also: series mostly up to about 58 µM)
How it was run: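 Intracellular calcium rise, read as fluorescence every second for 3 min, served as the agonist signal in dye-loaded HEK293 cells expressing TRHR; each compound ran at 15 concentrations in triplicate.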

[14] = Human pregnane X receptor (PXR) small molecule agonists, qHTS cell viability counter screen (AID 1346977); also: nearly all actives have a fitted effect of over 50% in size
How it was run: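 PXR-Luc HepG2, 2,000 cells/well, 5% charcoal-stripped FBS; 5hr settle; cpd 24hr, 37C/5% CO2; CellTiter-Fluor at 23hr, read 1hr later (fluorescence).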

[15] = Caspase-3/7 induction in HepG2 cells by small molecules, qHTS assay (AID 1346978); also: nearly all actives have a fitted effect of over 15% in size
How it was run: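 Wild-type HepG2 cells, 2,000/well, settled 5 hr at 37 C and 5% CO2, then compound-treated for 17 hr; caspase-3/7 activity read by luminescent Caspase-Glo 3/7 after 30 min at room temperature.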

[16] = Caspase-3/7 induction in CHO-K1 cells by small molecules, qHTS cell viability counter screen (AID 1346979); also: nearly all actives have a fitted effect of over 35% in size
How it was run: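 Cells (CHO-K1, wild type) are plated at 1,500 per well and incubated 5hr. Test compounds in DMSO are then pinned in, followed by 16hr at 37C and 5% CO2. Viability is read by CellTiter-Fluor fluorescence after 1hr.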

[17] = Caspase-3/7 induction in CHO-K1 cells by small molecules, qHTS assay (AID 1346980); also: nearly all actives have a fitted effect of over 15% in size
How it was run: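 Wild-type CHO-K1 cells exposed to compounds for 17hr at 37 C, 5% CO2. Caspase-3/7 activity then measured by Caspase-Glo 3/7 luminescence after 30min at room temperature.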

[18] = Caspase-3/7 induction in HepG2 cells by small molecules, qHTS cell viability counter screen (AID 1346981); also: series mostly up to about 92 µM; nearly all actives have a fitted effect of over 30% in size
How it was run: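 Counter screen for cytotoxicity: HepG2 exposed 16 hr to compounds, then CellTiter-Fluor viability signal (fluorescence, 1 hr reagent incubation).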

[19] = qHTS assay to identify small molecule antagonists of the TGF-beta/Smad signaling pathway - cell viability counter screen (AID 1346824); also: nearly all actives have a fitted effect of over 50% in size
How it was run: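 SBE-bla HEK 293T cells, incubated overnight, then compound plus 0.25 ng/mL TGF-beta1 (stock added) for 5 hr at 37 C. Viability was read in the same wells by CellTiter-Glo luminescence after 30 min at room temperature.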
% is scaled to controls: 0 for no effect and ±100 for the full control effect.

Sequence of Progesterone receptor (Homo sapiens) (P06401 whole entry, looked up): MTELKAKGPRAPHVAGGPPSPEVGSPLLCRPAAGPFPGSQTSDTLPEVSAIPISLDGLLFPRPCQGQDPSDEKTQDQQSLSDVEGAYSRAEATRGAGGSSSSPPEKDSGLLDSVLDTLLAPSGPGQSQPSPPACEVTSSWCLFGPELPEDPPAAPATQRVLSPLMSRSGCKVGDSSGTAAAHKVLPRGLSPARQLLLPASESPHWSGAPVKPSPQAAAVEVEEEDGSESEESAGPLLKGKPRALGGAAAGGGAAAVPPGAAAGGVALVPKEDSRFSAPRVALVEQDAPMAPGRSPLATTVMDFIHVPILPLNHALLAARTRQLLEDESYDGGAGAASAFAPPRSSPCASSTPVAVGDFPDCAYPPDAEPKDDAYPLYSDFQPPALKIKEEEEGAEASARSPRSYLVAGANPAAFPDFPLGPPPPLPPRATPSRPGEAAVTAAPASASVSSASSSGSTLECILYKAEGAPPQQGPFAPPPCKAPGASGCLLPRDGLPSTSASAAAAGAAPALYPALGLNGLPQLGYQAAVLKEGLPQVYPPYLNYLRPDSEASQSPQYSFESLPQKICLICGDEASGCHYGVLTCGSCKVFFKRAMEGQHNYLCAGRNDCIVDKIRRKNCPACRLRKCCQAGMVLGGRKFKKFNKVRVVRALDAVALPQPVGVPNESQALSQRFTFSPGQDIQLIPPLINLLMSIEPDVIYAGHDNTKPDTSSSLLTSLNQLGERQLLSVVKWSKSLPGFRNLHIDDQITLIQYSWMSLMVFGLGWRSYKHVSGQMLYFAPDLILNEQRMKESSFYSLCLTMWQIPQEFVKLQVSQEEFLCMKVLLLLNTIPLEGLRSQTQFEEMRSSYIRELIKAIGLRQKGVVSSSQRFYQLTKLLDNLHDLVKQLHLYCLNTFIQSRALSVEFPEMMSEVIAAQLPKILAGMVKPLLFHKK
Sequence of Thyrotropin-releasing hormone receptor (Homo sapiens) (P34981 whole entry, looked up): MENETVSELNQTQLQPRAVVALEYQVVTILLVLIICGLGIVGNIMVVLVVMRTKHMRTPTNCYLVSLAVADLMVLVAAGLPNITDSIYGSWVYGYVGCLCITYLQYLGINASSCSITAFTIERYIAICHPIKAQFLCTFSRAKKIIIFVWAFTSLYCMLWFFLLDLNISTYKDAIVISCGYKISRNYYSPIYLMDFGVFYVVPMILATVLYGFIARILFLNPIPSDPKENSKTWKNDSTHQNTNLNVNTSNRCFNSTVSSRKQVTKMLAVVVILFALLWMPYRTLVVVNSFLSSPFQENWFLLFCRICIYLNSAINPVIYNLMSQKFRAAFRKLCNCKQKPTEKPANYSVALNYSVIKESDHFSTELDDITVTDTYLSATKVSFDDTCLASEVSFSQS
Sequence of Thyrotropin receptor (Homo sapiens) (P16473 whole entry, looked up): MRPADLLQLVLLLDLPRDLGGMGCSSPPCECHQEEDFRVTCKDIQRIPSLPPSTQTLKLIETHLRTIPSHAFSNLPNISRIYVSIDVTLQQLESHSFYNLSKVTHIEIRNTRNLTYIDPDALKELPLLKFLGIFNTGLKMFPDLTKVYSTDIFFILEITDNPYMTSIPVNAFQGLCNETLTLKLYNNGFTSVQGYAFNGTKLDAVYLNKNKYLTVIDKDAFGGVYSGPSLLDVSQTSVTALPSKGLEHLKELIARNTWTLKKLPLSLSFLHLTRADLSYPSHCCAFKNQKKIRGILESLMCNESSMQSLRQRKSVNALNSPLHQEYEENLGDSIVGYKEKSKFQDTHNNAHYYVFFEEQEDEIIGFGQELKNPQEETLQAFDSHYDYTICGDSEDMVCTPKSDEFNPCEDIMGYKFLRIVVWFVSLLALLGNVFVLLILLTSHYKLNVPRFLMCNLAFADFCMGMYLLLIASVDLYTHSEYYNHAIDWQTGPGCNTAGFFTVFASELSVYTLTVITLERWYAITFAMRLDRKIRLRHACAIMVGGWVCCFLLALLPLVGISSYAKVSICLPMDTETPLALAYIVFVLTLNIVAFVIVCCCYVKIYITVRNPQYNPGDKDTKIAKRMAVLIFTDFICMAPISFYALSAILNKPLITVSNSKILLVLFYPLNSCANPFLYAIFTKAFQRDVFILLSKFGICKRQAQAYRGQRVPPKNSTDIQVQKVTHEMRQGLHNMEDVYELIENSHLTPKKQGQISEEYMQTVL
Sequence of Estrogen receptor (Homo sapiens) (P03372 whole entry, looked up): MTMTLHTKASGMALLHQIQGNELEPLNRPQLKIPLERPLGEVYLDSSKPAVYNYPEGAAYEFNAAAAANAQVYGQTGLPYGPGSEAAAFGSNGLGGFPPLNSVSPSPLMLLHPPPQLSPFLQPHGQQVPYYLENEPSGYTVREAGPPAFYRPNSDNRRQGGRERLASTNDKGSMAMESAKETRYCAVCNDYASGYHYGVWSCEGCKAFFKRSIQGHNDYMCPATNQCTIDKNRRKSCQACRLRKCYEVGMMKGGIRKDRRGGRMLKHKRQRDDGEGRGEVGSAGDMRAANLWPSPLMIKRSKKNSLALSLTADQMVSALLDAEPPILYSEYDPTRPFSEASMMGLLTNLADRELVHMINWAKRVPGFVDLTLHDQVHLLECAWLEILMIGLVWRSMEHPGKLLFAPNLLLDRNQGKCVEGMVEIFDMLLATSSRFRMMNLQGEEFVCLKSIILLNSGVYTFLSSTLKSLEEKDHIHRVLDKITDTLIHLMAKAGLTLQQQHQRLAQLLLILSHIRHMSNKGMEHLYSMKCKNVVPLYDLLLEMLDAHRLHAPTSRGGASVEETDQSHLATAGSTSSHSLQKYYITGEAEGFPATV

CC(CO)(CO)CO
inactive: outcome [1] | Potency [2] | outcome [3] | outcome [4] | outcome [5] | Potency [6] | Potency [7] | outcome [8] | outcome [9] | outcome [10] | outcome [11] | outcome [12] | outcome [13] | outcome [14] | outcome [15] | Potency [16] | outcome [17] | outcome [18]

CCc1occc(=O)c1O
inactive: outcome [1] | Potency [2] | outcome [3] | outcome [4] | outcome [5] | Potency [6] | Potency [7] | outcome [8] | outcome [9] | outcome [19] | outcome [10] | outcome [11] | outcome [14] | outcome [15] | Potency [16] | outcome [17] | outcome [18]

Fc1ccccc1
inactive: outcome [1] | Potency [2] | outcome [3] | outcome [4] | outcome [5] | Potency [6] | Potency [7] | outcome [8] | outcome [9] | outcome [19] | outcome [11] | outcome [12] | outcome [13] | outcome [15] | Potency [16] | outcome [17] | outcome [18]

C=CC/C=C/C
inactive: outcome [1] | Potency [2] | outcome [3] | outcome [4] | outcome [5] | Potency [6] | Potency [7] | outcome [8] | outcome [9] | outcome [19] | outcome [11] | outcome [12] | outcome [13] | outcome [14] | outcome [15] | Potency [16] | outcome [17] | outcome [18]

CC1(C)O[C@H]2CC(=O)OC[C@]23[C@H]2CC[C@@]4(C)[C@H](c5ccoc5)OC(=O)[C@H]5O[C@]54[C@]2(C)C(=O)C[C@@H]13
inactive: outcome [1] | Potency [2] | outcome [3] | outcome [4] | outcome [5] | Potency [6] | Potency [7] | outcome [8] | outcome [9] | outcome [19] | outcome [10] | outcome [11] | outcome [12] | outcome [13] | outcome [14] | outcome [15] | Potency [16] | outcome [17] | outcome [18]

CC(S)C(C)S (stereo not drawn)
inactive: outcome [1] | Potency [2] | outcome [3] | outcome [4] | outcome [5] | Potency [6] | Potency [7] | outcome [8] | outcome [9] | outcome [10] | outcome [11] | outcome [12] | outcome [13] | outcome [14] | outcome [15] | Potency [16] | outcome [17] | outcome [18]

N[C@@H](CSCCCO)C(=O)O
inactive: activity change, negative = cytotoxicity [1] 8.62% [at 19 µM] | activation [2] -1.71% [at 19 µM] | cAMP activity change [3] -1.7% [at 18.9 µM] | activity change, negative = inhibition [4] -0.731% [at 19 µM] | activity change, negative = cytotoxicity [5] -1.24% [at 19 µM] | activation [6] -0.517% [at 19 µM] | activity change, negative = inhibition [7] 8.75% [at 18.9 µM] | activity change, negative = cytotoxicity [8] -3.41% [at 18.9 µM] | activity change, negative = cytotoxicity [9] 4.73% [at 19 µM] | viability change, negative = cytotoxic [19] -0.153% [at 15.8 µM] | activity change, negative = cytotoxicity [10] 6.47% [at 15.8 µM] | activation [11] 6.83% [at 15.8 µM] | activity, negative = inhibition [12] -0.484% [at 10.5 µM] | activation [13] -0.038% [at 11.8 µM] | activity change, negative = cytotoxicity [14] 9.45% [at 19 µM] | caspase activation [15] -0.396% [at 19 µM] | activity change, negative = cytotoxicity [16] 1.3% [at 19 µM] | caspase-3/7 activation [17] 0.125% [at 19 µM] | activity change, negative = cytotoxicity [18] -2.1% [at 19 µM]

CC/C=C\CCOC(=O)c1ccccc1O
inactive: outcome [1] | Potency [2] | outcome [3] | outcome [4] | outcome [5] | Potency [6] | Potency [7] | outcome [8] | outcome [9] | outcome [19] | outcome [10] | outcome [11] | outcome [12] | outcome [13] | outcome [15] | outcome [17] | outcome [18]
